The text below walks through data of PubChem BioAssay (EPA / NIEHS).

The nature of assay [1]: ATG_NF_kB_CIS: Attagene CIS-FACTORIAL HepG2 Assay for human Nuclear Factor Kappa B (NF-kB) (AID 2282991; active = hit-call score of the fitted dose curve at least 0.9, where 1 is the maximum; inactive = score below 0.9). To be noted: HepG2 Attagene cis-factorial NF-kB reporter mRNA; actives raise or lower the signal. The essentials: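 Measures mRNA induction of an NF-kB-responsive cis-element reporter in HepG2 cells transfected with multiple reporter units, sampled 24 h post-dosing; quantified by fluorescence after RT-PCR and capillary electrophoresis, fitted for activation or inhibition against DMSO.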

Assay [2] is described as follows: ATG_NRF2_ARE_CIS: Attagene CIS-FACTORIAL HepG2 Assay for human Nuclear Factor Erythroid 2 Related Factor 2 (NFR2) response to Antioxidant Response Elements (ARE) (AID 2282992; active = hit-call score of the fitted dose curve at least 0.9, where 1 is the maximum; inactive = score below 0.9). The conditions noted are these: HepG2 Attagene ARE/NRF2 reporter, transcription factor activity; actives raise or lower the signal. In outline:
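Endogenous transcription factor activity read out as reporter transcript levels (RT-PCR plus capillary electrophoresis, fluorescence) in transiently transfected HepG2 cells. Measured at 24 h after dosing; gain or loss of signal fitted versus DMSO.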

The nature of assay [3]: ATG_Oct_MLP_CIS: Attagene CIS-FACTORIAL HepG2 Assay for human Octamer-Binding Transcription Factor (Oct) (AID 2282993; active = hit-call score of the fitted dose curve at least 0.9, where 1 is the maximum; inactive = score below 0.9). The conditions noted are these: HepG2 Attagene cis-factorial Oct reporter, mRNA; actives raise or lower the signal. The essentials: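 Transient MRTU transfection of HepG2 → 24 h compound treatment → RNA isolation, reverse transcription, PCR → 6-FAM primer extension, HpaI digest → capillary electrophoresis. Activity fitted both directions against DMSO.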

For assay [4], the target named is Cellular tumor antigen p53 (Homo sapiens) (UniProt P04637). In words: ATG_p53_CIS: Attagene CIS-FACTORIAL HepG2 Assay for human p53 Transcription Factor (AID 2282994; active = hit-call score of the fitted dose curve at least 0.9, where 1 is the maximum; inactive = score below 0.9). To be noted: HepG2 p53 cis-element reporter, Attagene mRNA; actives raise or lower the signal. The essentials:
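Endogenous p53 activity read in transiently transfected HepG2 from a cis-element-driven reporter transcript after 24 h exposure. RNA reverse-transcribed, PCR-amplified, fluorescently labelled and sized by capillary electrophoresis; gain or loss fitted against DMSO baseline.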

Assay [5] has as its target human Peroxisome Proliferator-activated Receptor alpha (PPARa), PPARA (gene 5465) (UniProt Q07869). Kind of assay: ATG_PPARa_TRANS: Attagene TRANS-FACTORIAL HepG2 Assay for human Peroxisome Proliferator-activated Receptor alpha (PPARa) (AID 2283001).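 For AC50: potency for gain of reporter signal over DMSO so agonist or activator.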 In outline: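 Transient HepG2 transfection, GAL4-UAS reporters, NR-Gal4 chimeras; 24 h compound exposure. Readout: reporter transcripts by RT-PCR, 6-FAM primer extension, HpaI digest, capillary electrophoresis. Positive direction vs DMSO baseline.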

The target of assay [6] is Peroxisome proliferator-activated receptor gamma (Homo sapiens) (UniProt P37231). In words: ATG_PPARg_TRANS: Attagene TRANS-FACTORIAL HepG2 Assay for human Peroxisome Proliferator-activated Receptor-gamma (PPARg) (AID 2283007). In outline: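 Gain-of-signal endpoint relative to DMSO, derived from reporter mRNA levels quantified by RT-PCR and capillary electrophoresis. Cells were HepG2 transiently expressing a chimeric NR-Gal4 construct with GAL4-UAS reporters, exposed to chemicals for 24 h.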
Peroxisome proliferator-activated receptor gamma (Homo sapiens), sequence (P37231 whole entry, looked up, the tested form may be a part): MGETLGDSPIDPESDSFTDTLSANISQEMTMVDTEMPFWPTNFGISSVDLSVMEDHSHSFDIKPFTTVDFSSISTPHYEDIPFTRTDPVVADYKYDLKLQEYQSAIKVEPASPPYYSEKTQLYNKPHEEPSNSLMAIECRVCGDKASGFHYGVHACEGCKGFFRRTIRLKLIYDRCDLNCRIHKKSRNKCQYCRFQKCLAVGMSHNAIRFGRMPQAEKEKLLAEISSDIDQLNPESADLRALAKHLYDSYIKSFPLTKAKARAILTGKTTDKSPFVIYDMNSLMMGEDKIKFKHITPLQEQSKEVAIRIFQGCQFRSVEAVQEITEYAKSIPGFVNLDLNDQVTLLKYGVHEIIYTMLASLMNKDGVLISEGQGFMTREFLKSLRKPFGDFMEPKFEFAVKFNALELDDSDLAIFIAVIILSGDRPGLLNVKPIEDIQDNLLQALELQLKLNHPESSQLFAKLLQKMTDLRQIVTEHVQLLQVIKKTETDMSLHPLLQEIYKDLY

Assay [7] concerns the target Nuclear receptor subfamily 1 group I member 2 (Homo sapiens) (UniProt O75469). In words: ATG_PXR_TRANS: Attagene TRANS-FACTORIAL HepG2 Assay for human Pregnane X Receptor (PXR) (AID 2283008). The essentials:
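Transactivation by exogenous PXR–GAL4 fusion measured as reporter transcript induction after 24 h compound treatment of transfected human HepG2 cells. Read-out via RT-PCR and capillary electrophoresis of labelled fragments, fitted upward relative to DMSO.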

The target of assay [8] is human Retinoic Acid Receptor beta (RARb), RARB (gene 5915) (UniProt P10826). Kind of assay: ATG_RARb_TRANS: Attagene TRANS-FACTORIAL HepG2 Assay for human Retinoic Acid Receptor beta (AID 2283004). The essentials:
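Fluorescent capillary-electrophoresis detection of GAL4-UAS reporter mRNA defines the endpoint, with induction over DMSO-treated wells scored as activity. Transiently transfected human hepatoma HepG2 cells expressing exogenous NR–Gal4 proteins are exposed to test chemicals for 24 h.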

Assay [9] addresses human RAR-related Orphan Receptor gamma (RORg), RORC (gene 6097) (UniProt P51449). Kind of assay: ATG_RORg_TRANS: Attagene TRANS-FACTORIAL HepG2 Assay for human RAR-related Orphan Receptor gamma (RORg) (AID 2283011). In outline: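 Chimeric RORg-Gal4 transactivation in transfected HepG2; 24 h exposure; RT-PCR/capillary electrophoresis readout of reporter mRNA, DMSO baseline.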

Assay [10] has as its target human Retinoic Acid Receptor gamma (RARg), RARG (gene 5916) (UniProt P13631). Kind of assay: ATG_RARg_TRANS: Attagene TRANS-FACTORIAL HepG2 Assay for human Retinoic Acid Receptor gamma (RARg) (AID 2283009). In outline:
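Readout: reporter transcript levels via RT-PCR, 6-FAM primer-extension labelling, HpaI digestion and capillary electrophoresis. Cells: HepG2 carrying transfected RARg-GAL4 chimera plus UAS reporter set. Dosing 24 h; DMSO negative control.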

Assay [11] addresses Retinoic acid receptor alpha (Homo sapiens) (UniProt P10276). Kind of assay: ATG_RARa_TRANS: Attagene TRANS-FACTORIAL HepG2 Assay for human Retinoic Acid Receptor alpha (RARa) (AID 2283005). In outline: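 HepG2 transiently transfected with multiplex GAL4-UAS reporter units including a human RARa–GAL4 chimera; 24 h compound exposure. Reporter mRNA quantified by RT-PCR, 6-FAM labeling and capillary electrophoresis; gain of signal versus DMSO.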

The target in assay [12] is Retinoic acid receptor RXR-alpha (Homo sapiens) (UniProt P19793). In words: ATG_RXRa_TRANS: Attagene TRANS-FACTORIAL HepG2 Assay for human Retinoid X Receptor alpha (RXRa) (AID 2283012). In outline: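 Read-out: fluorescent reporter-transcript fragments quantified by capillary electrophoresis after RT-PCR. Transiently transfected HepG2 cells carrying GAL4-UAS reporters and NR-GAL4 chimeras were exposed to chemical for 24 h; activity scored as increase over DMSO.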
Retinoic acid receptor RXR-alpha (Homo sapiens), sequence (P19793 whole entry, looked up, the tested form may be a part): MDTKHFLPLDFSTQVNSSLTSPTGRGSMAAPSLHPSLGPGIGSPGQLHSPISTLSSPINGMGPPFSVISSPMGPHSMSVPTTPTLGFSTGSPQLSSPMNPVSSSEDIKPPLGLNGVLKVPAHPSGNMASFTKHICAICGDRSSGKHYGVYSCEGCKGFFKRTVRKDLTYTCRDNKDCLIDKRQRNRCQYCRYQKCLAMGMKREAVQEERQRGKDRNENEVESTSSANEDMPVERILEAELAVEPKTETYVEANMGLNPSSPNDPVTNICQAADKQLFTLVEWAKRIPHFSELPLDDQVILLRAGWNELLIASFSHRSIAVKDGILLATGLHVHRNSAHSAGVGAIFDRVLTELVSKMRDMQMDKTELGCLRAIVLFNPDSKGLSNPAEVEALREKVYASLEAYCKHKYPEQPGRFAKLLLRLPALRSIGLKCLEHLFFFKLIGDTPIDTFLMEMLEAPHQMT

The target of assay [13] is human Peroxisome Proliferator-activated Receptor delta (PPARd), PPARD (gene 5467) (UniProt Q03181). In words: ATG_PPARd_TRANS: Attagene TRANS-FACTORIAL HepG2 Assay for human Peroxisome Proliferator-activated Receptor delta (PPARd) (AID 2283002). In outline:
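HepG2 cells transiently transfected with GAL4-UAS multiplexed reporter units driven by exogenous chimeric NR-GAL4 proteins; 24 h compound exposure. Reporter mRNA measured by RT-PCR, 6-FAM primer extension, HpaI digestion and capillary electrophoresis; gain of signal fitted relative to DMSO.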

For assay [14], the target named is human RAR-related Orphan Receptor beta (RORb), RORB (gene 6096) (UniProt Q92753). Kind of assay: ATG_RORb_TRANS: Attagene TRANS-FACTORIAL HepG2 Assay for human RAR-related Orphan Receptor beta (RORb) (AID 2283010). The essentials:
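HepG2, transient MRTU transfection (GAL4-UAS reporters, exogenous NR-Gal4 chimeras); 24 h compound exposure; total RNA → RT-PCR → 6-FAM primer extension → HpaI digest → CE fluorescence. Positive direction vs DMSO baseline.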

Inconclusive results are not listed. Activity calls are given as the source filed them. Rule for the calls, unless noted: active = hit-call score of the fitted dose curve at least 0.9, where 1 is the maximum; inconclusive = response in the unintended direction; inactive = score below 0.9.

Nuclear receptor subfamily 1 group I member 2 (Homo sapiens), sequence (O75469 whole entry, looked up, the tested form may be a part): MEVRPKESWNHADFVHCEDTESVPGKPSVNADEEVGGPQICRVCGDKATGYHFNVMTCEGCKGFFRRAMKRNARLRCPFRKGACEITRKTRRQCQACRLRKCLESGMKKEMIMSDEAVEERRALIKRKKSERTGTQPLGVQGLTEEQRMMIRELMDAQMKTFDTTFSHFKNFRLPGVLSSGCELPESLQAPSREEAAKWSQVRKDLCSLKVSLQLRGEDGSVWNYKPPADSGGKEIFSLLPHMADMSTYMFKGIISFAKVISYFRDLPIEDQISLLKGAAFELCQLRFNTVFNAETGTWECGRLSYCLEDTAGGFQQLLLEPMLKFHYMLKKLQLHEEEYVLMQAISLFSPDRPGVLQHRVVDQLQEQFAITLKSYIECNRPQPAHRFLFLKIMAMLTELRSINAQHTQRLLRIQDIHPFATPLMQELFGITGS
human Peroxisome Proliferator-activated Receptor alpha (PPARa), PPARA (gene 5465), sequence (Q07869 whole entry, looked up, the tested form may be a part): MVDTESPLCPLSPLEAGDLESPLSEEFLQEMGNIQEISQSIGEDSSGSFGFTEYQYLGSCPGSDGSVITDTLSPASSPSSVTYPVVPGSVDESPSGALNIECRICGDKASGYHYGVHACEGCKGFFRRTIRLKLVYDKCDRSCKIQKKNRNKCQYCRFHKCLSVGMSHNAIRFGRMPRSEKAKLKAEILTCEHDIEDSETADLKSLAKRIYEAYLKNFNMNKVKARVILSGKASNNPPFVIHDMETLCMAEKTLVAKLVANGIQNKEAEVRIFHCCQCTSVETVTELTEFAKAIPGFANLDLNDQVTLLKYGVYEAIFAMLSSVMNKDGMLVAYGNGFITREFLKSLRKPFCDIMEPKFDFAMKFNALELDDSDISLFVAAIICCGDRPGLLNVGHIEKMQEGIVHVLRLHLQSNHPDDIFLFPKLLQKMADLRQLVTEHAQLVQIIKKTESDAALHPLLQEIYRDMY
human Retinoic Acid Receptor beta (RARb), RARB (gene 5915), sequence (P10826 whole entry, looked up, the tested form may be a part): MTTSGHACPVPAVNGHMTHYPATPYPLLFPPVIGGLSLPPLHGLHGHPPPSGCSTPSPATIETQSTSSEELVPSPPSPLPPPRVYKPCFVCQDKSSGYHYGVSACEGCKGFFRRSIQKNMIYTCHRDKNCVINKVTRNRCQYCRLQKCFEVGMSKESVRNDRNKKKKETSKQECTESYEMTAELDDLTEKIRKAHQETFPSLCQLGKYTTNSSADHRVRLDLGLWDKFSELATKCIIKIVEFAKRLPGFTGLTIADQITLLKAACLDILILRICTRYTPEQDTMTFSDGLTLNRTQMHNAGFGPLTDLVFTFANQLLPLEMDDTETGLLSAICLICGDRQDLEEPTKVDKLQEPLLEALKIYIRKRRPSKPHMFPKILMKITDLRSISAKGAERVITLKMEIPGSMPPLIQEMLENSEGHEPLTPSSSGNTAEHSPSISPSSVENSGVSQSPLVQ
human Peroxisome Proliferator-activated Receptor delta (PPARd), PPARD (gene 5467), sequence (Q03181 whole entry, looked up, the tested form may be a part): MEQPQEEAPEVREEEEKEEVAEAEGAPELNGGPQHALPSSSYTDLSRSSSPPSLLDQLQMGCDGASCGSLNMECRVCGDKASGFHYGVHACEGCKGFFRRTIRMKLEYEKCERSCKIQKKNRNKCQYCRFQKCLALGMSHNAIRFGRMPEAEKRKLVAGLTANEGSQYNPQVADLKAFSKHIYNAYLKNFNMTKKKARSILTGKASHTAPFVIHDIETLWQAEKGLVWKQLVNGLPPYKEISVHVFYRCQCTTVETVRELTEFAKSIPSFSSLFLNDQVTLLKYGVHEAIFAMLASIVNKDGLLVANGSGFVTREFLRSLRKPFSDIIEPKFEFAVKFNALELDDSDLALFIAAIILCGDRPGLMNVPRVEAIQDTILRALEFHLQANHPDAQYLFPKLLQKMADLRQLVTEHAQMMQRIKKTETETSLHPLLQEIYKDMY
human Retinoic Acid Receptor gamma (RARg), RARG (gene 5916), sequence (P13631 whole entry, looked up, the tested form may be a part): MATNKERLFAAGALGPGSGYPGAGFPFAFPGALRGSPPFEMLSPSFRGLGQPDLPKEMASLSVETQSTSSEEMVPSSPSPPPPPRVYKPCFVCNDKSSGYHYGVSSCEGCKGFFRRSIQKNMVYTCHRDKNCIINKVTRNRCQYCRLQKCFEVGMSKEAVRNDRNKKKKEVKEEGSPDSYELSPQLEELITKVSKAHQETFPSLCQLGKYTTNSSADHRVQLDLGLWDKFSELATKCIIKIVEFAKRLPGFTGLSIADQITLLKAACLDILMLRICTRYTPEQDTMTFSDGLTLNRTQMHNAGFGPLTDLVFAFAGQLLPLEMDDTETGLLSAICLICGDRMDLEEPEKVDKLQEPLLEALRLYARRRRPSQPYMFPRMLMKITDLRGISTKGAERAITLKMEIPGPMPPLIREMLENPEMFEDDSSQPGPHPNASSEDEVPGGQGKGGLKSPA
Cellular tumor antigen p53 (Homo sapiens), sequence (P04637 whole entry, looked up): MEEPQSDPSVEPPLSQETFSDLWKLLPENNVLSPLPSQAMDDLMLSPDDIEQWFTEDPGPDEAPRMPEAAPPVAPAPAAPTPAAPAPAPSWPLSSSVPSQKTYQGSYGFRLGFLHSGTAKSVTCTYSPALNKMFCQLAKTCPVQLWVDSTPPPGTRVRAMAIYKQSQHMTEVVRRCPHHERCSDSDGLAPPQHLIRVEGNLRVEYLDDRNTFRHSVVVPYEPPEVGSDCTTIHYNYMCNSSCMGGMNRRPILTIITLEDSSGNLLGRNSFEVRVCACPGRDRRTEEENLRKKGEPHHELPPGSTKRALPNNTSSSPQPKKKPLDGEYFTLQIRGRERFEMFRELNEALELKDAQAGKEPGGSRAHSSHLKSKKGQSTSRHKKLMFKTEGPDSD
human RAR-related Orphan Receptor gamma (RORg), RORC (gene 6097), sequence (P51449 whole entry, looked up, the tested form may be a part): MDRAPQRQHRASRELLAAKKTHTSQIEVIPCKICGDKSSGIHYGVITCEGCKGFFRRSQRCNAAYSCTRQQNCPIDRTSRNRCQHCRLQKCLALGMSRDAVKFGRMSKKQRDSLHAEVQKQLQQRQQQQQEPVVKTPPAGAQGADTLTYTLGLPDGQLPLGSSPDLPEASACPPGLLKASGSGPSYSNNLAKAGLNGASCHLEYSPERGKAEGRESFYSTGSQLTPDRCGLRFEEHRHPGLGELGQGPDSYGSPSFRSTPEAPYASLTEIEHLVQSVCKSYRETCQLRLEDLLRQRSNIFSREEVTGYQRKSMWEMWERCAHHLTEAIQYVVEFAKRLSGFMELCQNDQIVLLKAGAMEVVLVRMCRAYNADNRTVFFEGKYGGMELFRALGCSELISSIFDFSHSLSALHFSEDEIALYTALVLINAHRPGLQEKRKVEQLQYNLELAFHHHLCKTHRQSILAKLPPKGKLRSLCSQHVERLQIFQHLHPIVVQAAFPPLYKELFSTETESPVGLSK
Retinoic acid receptor alpha (Homo sapiens), sequence (P10276 whole entry, looked up, the tested form may be a part): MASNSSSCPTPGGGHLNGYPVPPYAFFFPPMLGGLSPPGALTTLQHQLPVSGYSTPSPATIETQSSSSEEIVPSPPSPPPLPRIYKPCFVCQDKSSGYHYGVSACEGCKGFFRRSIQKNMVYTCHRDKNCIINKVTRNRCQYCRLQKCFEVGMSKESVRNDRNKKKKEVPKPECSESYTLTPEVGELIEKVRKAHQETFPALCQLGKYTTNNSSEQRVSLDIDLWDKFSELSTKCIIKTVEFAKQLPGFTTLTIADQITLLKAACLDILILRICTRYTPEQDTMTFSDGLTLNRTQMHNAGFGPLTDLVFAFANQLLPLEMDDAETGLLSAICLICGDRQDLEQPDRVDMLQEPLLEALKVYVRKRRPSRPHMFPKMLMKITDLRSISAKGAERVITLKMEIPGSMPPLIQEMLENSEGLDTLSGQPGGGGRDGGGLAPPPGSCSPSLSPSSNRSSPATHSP

By AC50 is commonly meant the midpoint of the concentration-response curve, whichever way the signal moves. For `Clc1cnc(Oc2ccc(Oc3ncc(Cl)cc3Cl)cc2)c(Cl)c1`, the compound was called inactive in assay [1], in assay [2], in [3], in [4] and in [5]. The AC50 was 16700 nM (active) in [6] and 7480 nM (active) in assay [7].

As to `BrCCCCBr`, the call in [1], in assay [2], in assay [3], in assay [4], in assay [5] and in assay [8] was inactive. For the same compound, the compound was classed as inactive in assay [6] and in assay [9].

On to `CN(N=O)C(N)=O`, for which the outcome in assay [1], in assay [2], in assay [3], in assay [4], in assay [5] and in [6] was inactive. For the same compound, the compound was called inactive in assay [7] and in [10].

Turning to `CN(CCCC(O)c1cccnc1)N=O` (stereo unspecified), the compound was classed as inactive in assay [1], in [2], in [3], in [4], in assay [5] and in assay [8]. Besides, the compound was classed as inactive in assay [11], in assay [6], in [7], in assay [9] and in [12].

As to `O=S(=O)(F)C(F)(F)C(F)(F)C(F)(F)C(F)(F)F`, the compound was called inactive in assay [1], in assay [2], in [3], in assay [4], in assay [5] and in assay [13]. For the same compound, the outcome in [6], in assay [7] and in assay [12] was inactive.

For `NC(=O)c1ccc(N)nc1`, the outcome in [1], in assay [2], in assay [3], in [4], in [5] and in assay [8] was inactive. Besides, the compound was classed as inactive in assay [11], in assay [7], in assay [10], in [14], in [9] and in assay [12].

As for `C=CC(=O)OCC(COC(=O)C=C)(COC(=O)C=C)COC(=O)C=C`, the concentration at half-maximal activity (AC50) was 1960 nM (active) in assay [1]; 8160 nM (active) in [3]; 8930 nM (active) in [4]; 100000 nM (active) in assay [5]; 100000 nM (active) in [6]. In addition, the outcome in assay [2], in assay [13], in [10] and in [9] was inactive.

On to `CNC(=O)O/N=C/C(C)(C)S(C)(=O)=O`, for which the call in assay [1], in assay [2], in assay [3], in assay [4], in assay [5] and in assay [14] was inactive.

Consider `N#Cc1ccc(Cl)cc1`, for which the result in [1], in assay [2], in assay [3], in assay [4], in assay [5] and in assay [13] was inactive. The call in [6], in assay [7], in assay [10], in [9] and in [12] was inactive.

For `O=C(O)COc1ccc(Cl)cc1`, the result in assay [1], in assay [2], in assay [3], in [4], in assay [5] and in assay [13] was inactive. For the same compound, the call in assay [6] and in [12] was inactive.

In the case of `CCOc1ccc(N)cc1`, the compound was classed as inactive in assay [1], in [2], in assay [3], in [4], in [5] and in assay [8].

As to `C=CC(=O)[O][Sn]([CH2]CCC)([CH2]CCC)[CH2]CCC`, the outcome in assay [1], in [4] and in assay [13] was inactive. Further, the AC50 in assay [2] was 111 nM (active); in [3], 348 nM (active); in assay [5] it was 599 nM (active); in assay [6], 93.4 nM (active); in assay [7], 237 nM (active); in assay [12], 1.77 nM (active).

`Cc1ccc(CCl)cc1`: the call in [1], in assay [2], in assay [3], in assay [4], in assay [5] and in assay [6] was inactive. Moreover, in assay [9], the call was inactive.
